Measurements as given in PubChem BioAssay (NCATS).
Where “and” joins values, the source holds several entries; their conditions need not be identical. Identical values can stand only once.

Assay: High-throughput drug toxicity screening in the BPDCN cell line Cal-1 (AID 1224825)
Conditions: Cal-1 BPDCN cell viability, qHTS; at 45.8 µM (top of the series) unless noted
Text: Blastic plasmacytoid dendritic cell neoplasm (BPDCN) is a rare, aggressive and largely incurable hematologic malignancy originating from plasmacytoid dendritic cells (pDCs). Although an initial response to chemotherapy is common, BPDCN prognosis is extremely poor and most patients relapse with drug-resistant disease leading to a median overall survival of ~1 year after diagnosis. To explore novel potential therapeutic strategies in BPDCN, we performed a high-throughput drug toxicity screening in BPDCN cell liens, using of a library of 1,912 small molecules, enriched for compounds that are either approved or in early stages of development for cancer therapy.
A total of 500 exponentially growing Cal-1 cells were seeded per well in 5 uL of media (RPMI + Glutamine, without phenol red plus10% FBS and 1X Pen/Strep) into 1536-well solid white high base tissue culture treated Greiner One Bio Plates (789173-F), using a multidrop combi dispenser and a small sterile cassette. Compounds and controls totaling 23nL per well (negative control DMSO and positive control 9.2 uM Bortezomib-final) were immediately added to the plates using a 1536 head pin tool from Kalypsys. The plates were then covered with stainless steel gasket lids from Kalypsys and incubated for 48 hours at 37C under 95% relative humidity with 5% CO2. After 48 hours, the plates were removed and allowed to reach room temperature before 3 uL of Cell Titer Glo reagent (Promega) were added using an Aurora Flying Reagent Dispenser Bioraptor. The plates were then spun at 1000 rpms to remove bubbles and incubated for 15 minutes at room temperature before reading on a ViewLux using a luminescent filter with a 10 second exposure. The relative luciferase units were used to calculated percent activity using DMSO as 100% and Bortezomib as 0%.
For `O=C(O)[C@@H](c1ccc(OCc2ccc3ccccc3n2)cc1)C1CCCC1`, the viability (% of control) was 73.2%. `O=C1[C@H](Cc2ccc(O)cc2)N2C(=O)CCN(C(=O)NCc3ccccc3)[C@H]2CN1Cc1cccc2ccccc12` showed a viability (% of control) of 31.2%. With `C1COC(NC(C2CC2)C2CC2)=N1` the viability (% of control) was 53.6%. `CO[C@@H]1[C@H](N(C)C(=O)c2ccccc2)C[C@H]2O[C@]1(C)n1c3ccccc3c3c4c(c5c6ccccc6n2c5c31)C(=O)NC4` showed a viability (% of control) of 14.1%. Compound `CCC(C)N(C)C(=O)c1cc2ccccc2c(-c2ccccc2Cl)n1` (stereo not given) has a viability (% of control) of 94.3%. Work on `Nc1ccc(S(=O)(=O)Nc2ccnn2-c2ccccc2)cc1` yielded a viability (% of control) of 115%. Work on `Cc1ccnc(NS(=O)(=O)c2ccc(NC(=O)Nc3ccc(S(=O)(=O)Nc4nccc(C)n4)cc3)cc2)n1` yielded a viability (% of control) of 24.4%. Work on `N#CC[C@H](C1CCCC1)n1cc(-c2ncnc3[nH]ccc23)cn1` yielded a viability (% of control) of 56.3%. For `CN(C)c1ccc(C2Nc3ccc4ccccc4c3C3=C2C(=O)CC(C)(C)C3)cc1Br` (stereo not given), the viability (% of control) was 111%. `Nc1nc2ccc(OC(F)(F)F)cc2s1` gave a viability (% of control) of 103%. In the case of `CCCc1nc2c(C)cc(-c3nc4ccccc4n3C)cc2n1Cc1ccc(-c2ccccc2C(=O)O)cc1`, the viability (% of control) is reported as 103%. In the case of `COCC(=O)NCC=Cc1ccc2ncnc(Nc3ccc(Oc4ccc(C)nc4)c(C)c3)c2c1`, the viability (% of control) is reported as 20.7%. In the case of `CCCCCCCc1ccc(CCc2cccc(O)c2C(=O)O)cc1`, the viability (% of control) is reported as 66.1%. `Cn1cnc([N+](=O)[O-])c1Sc1ncnc2nc[nH]c12` showed a viability (% of control) of 93.1%. `Cc1cnc(NC(=O)C2=C(O)c3ccccc3S(=O)(=O)N2C)s1` showed a viability (% of control) of 96.3%. Compound `COc1ccc(-c2ccc3c(N4CCOCC4)nc(N4C[C@@H](C)O[C@@H](C)C4)nc3n2)cc1CO` has a viability (% of control) of 12.6%. In the case of `Cc1ccccc1C(OCCN(C)C)c1ccccc1` (stereo not given), the viability (% of control) is reported as 93%. With `CC(c1cc2ccccc2s1)N(O)C(N)=O` (stereo not given) the viability (% of control) was 110%. With `C[C@@H]1CN(Cc2ccc(F)cc2)[C@@H](C)CN1C(=O)c1cc2c(C(=O)C(=O)N(C)C)cn(C)c2cc1Cl` the viability (% of control) was 70.3%. `CCn1c(-c2nonc2N)nc2c(C#CC(C)(C)O)ncc(OC[C@H]3CCCNC3)c21` gave a viability (% of control) of 8.62%. In the case of `CC1(C)SCCN(S(=O)(=O)c2ccc(OCC#CCO)cc2)[C@@H]1C(=O)NO`, the viability (% of control) is reported as 102%. For `CCOc1cc(C=C2C(=O)N(c3ccccc3)N=C2C)cc(Cl)c1OCC(=O)OC`, the viability (% of control) was 61.6%. Compound `COc1ccc(CC2=NN3C([C@@H](CCc4ccccc4)[C@@H](C)O)=NC(C)C3C(=O)N2)cc1OC` (stereo not given in full) has a viability (% of control) of 115%. In the case of `Cc1c(CN2CCN(C(=O)C(C)C)CC2)sc2c(N3CCOCC3)nc(-c3cnc(N)nc3)nc12`, the viability (% of control) is reported as 3.99%. For `CCOc1cc(C(=O)Nc2ccc(Cl)c(-c3nc4ccccc4[nH]3)c2)cc(OCC)c1OCC`, the viability (% of control) was 43.8%. With `Nc1nc2[nH]cc(CCc3ccc(C(=O)N[C@@H](CCC(=O)O)C(=O)O)cc3)c2c(=O)[nH]1` the viability (% of control) was 37.4%. `COc1ccccc1-c1cccc(-c2c(O)c3cc(C#N)c(Cl)cc3[nH]c2=O)c1` showed a viability (% of control) of 99.8% [at 92.2 µM]. With `OCCC#Cc1nc(-c2ccc(F)cc2)c(-c2ccncc2)n1CCCc1ccccc1` the viability (% of control) was 18.4%. In the case of `CCCc1nn(C)c2c(=O)[nH]c(-c3cc(S(=O)(=O)N4CCN(C)CC4)ccc3OCC)nc12`, the viability (% of control) is reported as 81.8%. Work on `CC(C)(N)C(=O)N[C@H](COCc1ccccc1)C(=O)N1CCC2(CC1)CN(S(C)(=O)=O)c1ccccc12` yielded a viability (% of control) of 71%. Compound `CN(C(=O)c1ccc(F)cc1C(F)(F)F)C1CCN(c2nnc(-c3ccnn3C)c3ccccc23)CC1` has a viability (% of control) of 80.2%. For `COc1ccc([C@@H]2CC(=O)c3c(O)cc(O[C@@H]4O[C@H](CO[C@@H]5O[C@@H](C)[C@H](O)[C@@H](O)[C@@H]5O)[C@@H](O)[C@H](O)[C@@H]4O)cc3O2)cc1O`, the viability (% of control) was 54.1% and 116%. `Nc1ncnc2nc(-c3ccc(N4CCOCC4)nc3)cc(-c3cccc(Br)c3)c12` showed a viability (% of control) of 55.4%. Work on `Cc1cc2c(F)c(Oc3ncnn4cc(OC[C@@H](C)O)c(C)c34)ccc2[nH]1` yielded a viability (% of control) of 71.2%. In the case of `CC[C@@H](C)[C@H](NC(=O)[C@H](CC1CCCCC1)NC(=O)c1ccno1)C(=O)N1CCC2(CCc3ccccc32)CC1`, the viability (% of control) is reported as 111%. With `CCc1ccc(CCOc2ccc(CC3SC(=O)NC3=O)cc2)nc1` (stereo not given) the viability (% of control) was 100%. `Cc1cc(C=c2sc3nc4ccccc4n3c2=O)c(C)n1-c1ccccc1` gave a viability (% of control) of 103%. Compound `COc1ccc(-c2ccc3c(N4CCOC[C@H]4C)nc(N4CCOC[C@H]4C)nc3n2)cc1CO` has a viability (% of control) of 22%. `CN1CCN(CCCN2c3ccccc3Sc3ccc(C(F)(F)F)cc32)CC1` gave a viability (% of control) of 77.3%. In the case of `OCCn1cc(-c2cnc3nnn(Cc4ccc5ncccc5c4)c3n2)cn1`, the viability (% of control) is reported as 89.8%.
